Among all 53,000 sequences or so, about 3,700 (7%) were called active. This is one part of a sample in which actives are shown more often than they occur.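 The calls were made as follows: active = gene knockdowns whose robust z-score for IL-1 alpha signal is at least 2 or at most -2, so actives lie on both sides; inactive = the rest.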
Experiment: Components of the Cytosolic LPS Sensing Pathway: Gene Identification via Genome-wide siRNA Screen;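 also: robust z of the log signal after scaling to non-targeting control siRNA wells of the plate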
Settings: RAW264.7 macrophages, IL-1a HTRF, actives lie on both sides, screened at 100 nM (by protocol), cells primed 5 h with Pam3CSK4 first
Method in brief: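 Cells (RAW264.7, 1×10^4 per well) were transfected with siRNA at 100 nM and cultured 48h at 37 degrees C. Pam3CSK4 was added for 5 hours; LipidA transfection followed for 24 hour. IL-1a was then measured by HTRF.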

Row | Sequence | z-score
1 | CGAAGGUACUAUGUAUUUUTT against Tbce | -0.12 (inactive)
2 | GGCGUGAAAAUAGGAGAAUTT against Extl2 | -1.77 (inactive)
3 | GGAUCCACAGUCAUUCAGATT against Sike1 | 1.13 (inactive)
4 | GGACAGGUGAAGAUAAGUATT against Mug2 | -0.704 (inactive)
5 | GGUUCUUUUUACUCAGUGGTT against Ankhd1 | -2.53 (active)
6 | CCUGUAUUUUACGAUCUUUTT against Best1 | 0.103 (inactive)
7 | GCUACAGAACCUGCUCUACTT against Thoc5 | 0.391 (inactive)
8 | GGUGUUCUACUGUGCAUUATT against 9330132A10Rik | 0.578 (inactive)
9 | GGGCUGGCUACGAUAAGCUTT against Tes | 1.53 (inactive)
10 | GGGACUUAUGUACAACUUCTT against Idua | 1.53 (inactive)
11 | GGAGCUAAAGCUGCUGAUUTT against S100g | -0.404 (inactive)
12 | GGCUCUCUUCGGGAAUACUTT against Tmem234 | 1.22 (inactive)
13 | GAGGUCAUUAUACCAUUGGTT against Tuba3b | 0.554 (inactive)
14 | GACCUUCGUUAGCAUUACGTT against Pfn1 | 0.65 (inactive)
15 | GCAAUCUCUCCUUUUGUGATT against Olfr1128 | 0.426 (inactive)
16 | GCUGAGUGAAUCCACGUACTT against Mzb1 | -2.65 (active)
17 | GGAAGAGCUGCUGAAUUCATT against Mthfd2 | 0.052 (inactive)
18 | GGCUGUGGAUCUUCUCUGUTT against Cnksr3 | -1.05 (inactive)
19 | GACAUUUGUAUGCAGUCAUTT against Vmn1r193 | -2.65 (active)
20 | GGUUCAAGAGGAGACUACUTT against BC005624 | -0.127 (inactive)
21 | GGAAUCGGUACUCUUCCACTT against Tcerg1l | 0.26 (inactive)
22 | GGCUCUAACAGCUACAUGUTT against Hspb7 | -2.21 (active)
23 | GGAGUGAAGGUUCAGAUCCTT against Asic2 | 3.1 (active)

Row | Sequence | z-score
24 | CCUCAAGGCAGUUCAUAUUTT against Zfp790 | -0.334 (inactive)
25 | CCGACUAAUGCUAAAUCCATT against Pcgf1 | 0.897 (inactive)
26 | GGUGAGUUUUGCUAAAAGUTT against Syp | 0.783 (inactive)
27 | GUUGGUUUGUUGACCUCUUTT against Arap2 | 0.1 (inactive)
28 | GGUACCUAUGCCAGUUUUGTT against Aqp12 | 2.89 (active)
29 | GGUCUACGUUAUUAUUACCTT against Etv2 | -0.537 (inactive)
30 | GGAUGGUACAGGUCUGGUGTT against Fgfr3 | 4.82 (active)
31 | GCAAAUUGGUCAUCGACUGTT against Alg1 | 0.0456 (inactive)
32 | GCAAUGUGAGAAUUUUAACTT against Psg26 | 2.03 (active)
33 | CGAAGGGAAGCAAAAUACATT against Bend5 | 2.11 (active)
34 | CCCAAGAUGGUAGCAGACATT against Tbxas1 | -0.00814 (inactive)
35 | GGAUGAAUGGAGAACUGAATT against Afap1l1 | -1.21 (inactive)
36 | GGCUGCAUGGUACAGAUCUTT against Olfr463 | -2.33 (active)
37 | GCUGCAUAGAAUGACACGATT against Pip5kl1 | 0.851 (inactive)
38 | GGCAAAGUAUAAAGAAGUATT against Gkap1 | 2.23 (active)
39 | CGAUGAUGAACGAUGGACATT against Mmp3 | 2.47 (active)
40 | GGCUUGAACACAAGAAAGCTT against Golim4 | -0.778 (inactive)
41 | GGUACAGACCUUUGAAAUATT against Apobec2 | -0.125 (inactive)
42 | CCUAAACUACAGGAAUUUATT against D830014E11Rik | -0.0293 (inactive)
43 | CCUAAUUGUAGUAGUACUATT against Olfr117 | -0.955 (inactive)
44 | GGAGUAGCUGUACUCAACATT against Olfr790 | -0.246 (inactive)
45 | GGAGUUAAACAAACAGAGUTT against Psma6 | -0.855 (inactive)
46 | GGUUGUUCGUGGACACUACTT against Rpl26 | -0.404 (inactive)

Row | Sequence | z-score
47 | GGGUUUUUCAUAAACAAAGTT against Pdcd1lg2 | -1.46 (inactive)
48 | GGAGCCUCUAGGAAACAAATT against Slc28a3 | 0.309 (inactive)
49 | GCAAACGACUGUGACAAAATT against Ly6m | -0.0028 (inactive)
50 | GGCAUCUCCUCGAAUUUAUTT against Theg | -0.737 (inactive)
51 | GGUUGUUAGGAAUCGAUCCTT against Rps26 | 0.964 (inactive)
52 | GGAGAUGAUGAUUUACAAATT against Spred1 | 0.723 (inactive)
53 | GGUGAUGGAAUACCAAAGGTT against Dnajc28 | -0.736 (inactive)
54 | GGCAGAAUACUAUAUAUAGTT against Tmx2 | 0.879 (inactive)
55 | GGCUGAAAAAUGCUUGAUUTT against Dhdds | -1.14 (inactive)
56 | GCGAGAUUCUUAAAGAAAUTT against Brdt | 0.645 (inactive)
57 | GGUAGGAAACCUCUCAGAGTT against Kcnc1 | 0.85 (inactive)
58 | GCCAAUAAAGUCGGUGAAATT against H2aj | -0.244 (inactive)
59 | GCCGUAUCGAUUCUAUUUCTT against Slc6a17 | 1.09 (inactive)
60 | GGGACAGUACAGAGUGCUGTT against Hmx1 | 0.755 (inactive)
61 | GAAGAUUGGAUUUAAAGCCTT against Olfr667 | -0.891 (inactive)
62 | GGAUUCAGAAAUCUGGAAATT against Nmnat3 | -0.199 (inactive)
63 | GCAGGAUCCUGAAACCAUGTT against Lrrc14 | -2.09 (active)
64 | CCCUGCUAAAAUCGACCUGTT against Plekha8 | -0.912 (inactive)
65 | GCUUAUAAUGGCAAUAUUGTT against Nvl | 0.275 (inactive)
66 | CGAAAAAGGGCUUUUAACUTT against Ndufs1 | 0.757 (inactive)
67 | CCCUCACAAUGAUCGAUUUTT against Tkt | -0.885 (inactive)
68 | GGCAUUUCUUUCACUAGCUTT against Olfr618 | 0.833 (inactive)
69 | GGCACACUUGAGAAGACACTT against Cul5 | -0.601 (inactive)

— PubChem BioAssay AID1508600 (Functional Genomics Laboratory (NCATS/FGL), 2020)
